Laboratory results as given in the OligoGym collection.

Biological target: IL16
Assay: pooled miR-30 sensor sort-seq; sequence = guide strand
Details: shRNA
Further: reference of the scale not given here.

Sequence | sensor-assay potency score (higher = more potent)
TGATTCACCATTGAGCTCCAGA | -0.0119
TAGATCAGGAACACTGCTGGGC | 0.521
TTTGTTCTGAGGCTGCTCCTTT | 0.156

Biological target: IL18RAP
Assay: as above
Details: shRNA

Sequence | sensor-assay potency score (higher = more potent)
TATTTTCTGATTCTGCTCGGAC | -0.239
TTCTGTTCTACTGAGTCCTTTC | -0.716
TTGTTTTCTAAAACATCAGGAA | -0.521
TCTCACTTGAACAACAGCTCTG | 0.299
TTGGACATCAGATAGGTCGTTA | 0.111
TTGTAGTTCAAAGATACTGGGT | -0.0545
ATAAACTTCATCCACTACGATT | -1.45
TTAACTTCTAAAATCATCTTGA | 1
TTTGAATTTCCTATCAGCCTGA | 0.608
TCATCTTGACACAACAGGCTAC | 0.09
TTTCTGTTCTACTGAGTCCTTT | -0.456
TTTCAGTGTTTGATCATCCAAG | -0.42

Biological target: IL32
Assay: as above
Details: shRNA

Sequence | sensor-assay potency score (higher = more potent)
TTTTTCAAGTAGAGGAGTGAGC | -0.743
TGCGGGATCCTCAACATCCGGG | -0.63
TAGAGGAGTGAGCTCTGGGTGC | -1.21
TTTGAAGTCGTCCTCCAGCTCT | -0.749
TTTATCATAAAATCTTTCTATG | -1.15
TTGCGGGATCCTCAACATCCGG | -1.68
TAGGACTGGAAAGAGGACATGA | 0.275
TGAAGTCGTCCTCCAGCTCTGC | -1.04
TAAAATCTTTCTATGGCCTGGT | 0.537
TTTTATCATAAAATCTTTCTAT | -0.484
ATAAAATCTTTCTATGGCCTGG | -0.133
TAGGACTTGTCACAAAAGCTCT | -1.15

Biological target: IL5
Assay: as above
Details: shRNA

Sequence | sensor-assay potency score (higher = more potent)
TTTTGAATAGTCTTTCCACAGT | -0.99
TTCTTTATTAAGGACAAGTTTT | -1.48
TTCTTCAGTGCACAGTTGGTGA | -1.09
TTGCACAGTTTGACTCTCCAGT | -0.479
TATTTCTTTATTAAGGACAAGT | -0.457
TACAGGAACAGGAATCCTCAGA | -0.449
TTGAATAGTCTTTCCACAGTAC | 0.569
TTTGACTCTCCAGTGTGCCTAT | -0.108
TCTTTCACCAATGCACTTGTGG | -0.0823
TTTTATGTACAGGAACAGGAAT | -1.18
TACACCAAGAAACTCTTGCAGG | -0.92
TTACTCTCCGTCTTTCTTCTCC | 0.308
